The campaign covered roughly 1,400 compounds. About 350 (25%) were called active. About 2% were inconclusive and are not listed. How the calls were made is not given here. These entries were drawn from the full list. Potency and affinity values are given separately.
assay: C. difficile growth inhibition, confirmation, 4-point retest (AID 1224921); conditions: Clostridioides difficile clinical isolate growth, OD600, 24 h, stronger effect = lower value; at 30 µM unless noted;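 further: plate controls were DMSO wells for no effect and levofloxacin 16 µg/mL wells for full effect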

Max activity, inactive:
CCCNC(=O)N(C)C[C@@H]1Oc2cc(C#Cc3ccccn3)ccc2S(=O)(=O)N([C@@H](C)CO)C[C@H]1C 9.97%
CO[C@H]1O[C@H](CO)[C@@H](OC(=O)Nc2ccc3c(c2)OCO3)[C@H](OC(=O)Nc2ccccc2)[C@H]1OC(=O)Nc1ccccc1 10.7%
CCC(=O)N[C@H]1C=C[C@@H](CC(=O)OC)O[C@@H]1CO -10.5%
CN1C(=O)c2cc(NC(=O)Cc3ccccc3)ccc2OC[C@H]2O[C@@H](CC(=O)NCC3CC3)CC[C@H]21 -7.83%
O=C(C[C@@H]1C[C@@H]2c3cc(NC(=O)Nc4ccc(C(F)(F)F)cc4)ccc3O[C@@H]2[C@H](CO)O1)NCc1ccc(Cl)cc1 27.7%
CCC(=O)Nc1ccc2c(c1)OC[C@H](C)N(CC1CCCCC1)C[C@@H](C)[C@@H](OC)CN(C)C2=O 8.81%
CCCN1[C@@H]2c3ccc(-c4ccc(F)cc4)c(=O)n3C[C@@H]2[C@@H](CO)[C@@H]1C(=O)N[C@@H](C)c1ccccc1 -8.45%
COc1ccccc1-c1ccc2c(c1)O[C@@H](CN(C)C(=O)c1ccccc1)[C@@H](C)CN([C@@H](C)CO)S2(=O)=O 29.9%
COCC(=O)Nc1ccc2c(c1)OC[C@H](C)N(Cc1ccccc1)C[C@@H](C)[C@@H](OC)CN(C)C2=O 5.39%
CCCC(=O)Nc1ccc2c(c1)C(=O)N(C)C[C@H](OC)[C@@H](C)CN(S(=O)(=O)c1cn(C)cn1)[C@@H](C)CO2 -11.7%
C[C@H]1CCCCO[C@@H](CN(C)Cc2ccc(C(=O)O)cc2)[C@@H](C)CN([C@@H](C)CO)C(=O)c2cc(NC(=O)Nc3ccc4c(c3)OCO4)ccc2O1 -7.43%
CCC(=O)N(C)C[C@@H]1Oc2cc(C#CCC3CCCC3)ccc2S(=O)(=O)N([C@H](C)CO)C[C@H]1C 29.4%
COc1cc(O)c2c(c1)oc(=O)c1c3cc(O)c(O)cc3oc21 14.5%
CNC(=O)C[C@@H]1CC[C@H]2[C@@H](COc3ccc(NC(=O)c4ccccc4F)cc3C(=O)N2C)O1 -11.2% [at 1.95 µM]
CNC(=O)C[C@H]1CC[C@H]2[C@H](COc3ccc(NC(=O)c4ccccc4F)cc3C(=O)N2C)O1 -13.3% [at 1.95 µM]
O=C(Nc1ccc2c(c1)OCO2)N[C@@H]1C=C[C@H](CC(=O)N2CCN(c3ccccc3)CC2)O[C@H]1CO 18.2%
CO[C@@H]1CN(C)C(=O)c2ccc(NC(=O)c3ccc(F)cc3)cc2OC[C@H](C)N(C(=O)CN(C)C)C[C@@H]1C -20.6% [at 1.95 µM]
CNC[C@H]1Oc2cc(-c3ccccc3F)ccc2S(=O)(=O)N([C@H](C)CO)C[C@H]1C 25.6%
C[C@@H]1CN([C@H](C)CO)C(=O)Cc2cc(NC(=O)C3CC3)ccc2O[C@@H]1CN(C)Cc1ccc(-c2ccccc2)cc1 43.1% [at 35 µM]
CC(C)C#Cc1ccc2c(c1)O[C@H](CN(C)Cc1ccncc1)[C@@H](C)CN([C@H](C)CO)S2(=O)=O 51.9%
CO[C@H]1CN(C)C(=O)c2cc(NC(=O)Nc3ccccc3F)ccc2OC[C@@H](C)N(CC2CC2)C[C@@H]1C -19.6% [at 1.95 µM]
CO[C@@H]1CN(C)C(=O)c2ccc(NC(C)=O)cc2OC[C@@H](C)N(Cc2cccc(F)c2)C[C@@H]1C 16.8%
CCS(=O)(=O)Nc1ccc2c(c1)C(=O)N(C)C[C@@H](OC)[C@H](C)CN(CC1CCCC1)[C@H](C)CO2 -10.9% [at 1.95 µM]
C[C@@H]1CN([C@H](C)CO)S(=O)(=O)c2ccc(C#CCC3CCCC3)cc2O[C@H]1CN(C)C(=O)CC1CC1 15.9%
COc1cccc(NC(=O)N[C@H]2CC[C@H](CC(=O)Nc3ccc(-c4ccccc4)cc3)O[C@H]2CO)c1 32.5%
COc1cccc(-c2ccc3c(c2)O[C@@H](CN(C)Cc2cccnc2)[C@H](C)CN([C@H](C)CO)S3(=O)=O)c1 34.9%
C[C@@H]1CN([C@H](C)CO)C(=O)c2cccc(NC(=O)c3nc4ccccc4s3)c2O[C@H]1CN(C)Cc1ccc2c(c1)OCO2 20.2%
O=C(C[C@H]1C[C@H]2c3cc(NC(=O)C4CCC4)ccc3O[C@H]2[C@H](CO)O1)NCCc1ccccc1 -11.7% [at 1.95 µM]
CCC(=O)N1C[C@H](C)[C@H](OC)CN(C)C(=O)c2ccc(NC(=O)Nc3ccc(Cl)cc3)cc2OC[C@H]1C 20%
Cc1ccccc1S(=O)(=O)NCC[C@H]1CC[C@H](NC(=O)Nc2cccc(Cl)c2)[C@H](CO)O1 6.17% [at 35 µM]
CCC(=O)N[C@@H]1CC[C@@H](CC(=O)NCc2ccccc2F)O[C@@H]1CO -13% [at 8 µM]
CCC(=O)N[C@@H]1CC[C@H](CC(=O)NCc2ccccc2F)O[C@@H]1CO -16.5% [at 8 µM]
CCC(=O)N[C@H]1CC[C@H](CC(=O)NCc2ccccc2F)O[C@H]1CO -6.85% [at 0.5 µM]
N#C[C@H]1[C@H](c2ccc(C#Cc3ccccc3F)cc2)[C@@H](CO)N1C(=O)C1CCC1 26.9%
C[C@@H]1CN([C@H](C)CO)S(=O)(=O)c2ccc(C#CC3CCCCC3)cc2O[C@@H]1CN(C)Cc1cccnc1 42.2%
CO[C@H]1CN(C)C(=O)c2ccc(NC(=O)c3ccc(F)cc3)cc2OC[C@H](C)N(C(=O)CN(C)C)C[C@@H]1C -12.9%
COc1ccccc1C#Cc1ccc2c(c1)O[C@@H](CN(C)Cc1cccnc1)[C@H](C)CN([C@H](C)CO)S2(=O)=O 35.7%
O=C(C[C@H]1C[C@@H]2c3cc(NC(=O)Nc4ccc(C(F)(F)F)cc4)ccc3O[C@@H]2[C@H](CO)O1)NCc1ccc2c(c1)OCO2 9.19%
C[C@@H]1CN([C@@H](C)CO)S(=O)(=O)c2ccc(C#CCC3CCCC3)cc2O[C@H]1CN(C)C(=O)c1ccccn1 25.9%
